Calls of active or inactive are those of the source. The calls were made as follows: active = hit-call score of the fitted dose curve at least 0.9, where 1 is the maximum; inactive = score below 0.9.
assay: CCTE_Padilla_ZF_Score.Any: CCTE's 144 Hour Post-fertilization zebrafish Assay Score for Any Mortality or Malformation, Padilla Lab (AID 2284416)
Procedure, shortened: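 Wild-type zebrafish embryos with chorions, one per well in 10% Hanks' from 6–8 hpf, dosed in sealed plates at 26 C, 14:10 h light:dark; rinsed at 5 dpf; blinded scoring at 6 dpf for death or malformation, versus DMSO.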

Compound | outcome | AC50
C[Si](Cl)(Cl)CCC(F)(F)C(F)(F)C(F)(F)C(F)(F)C(F)(F)C(F)(F)F | inactive | –
NC(=O)C(F)(F)C(F)(F)C(F)(F)C(F)(F)C(N)=O | inactive | –
NCC(F)(F)C(F)(F)C(F)(F)C(F)(F)C(F)(F)C(F)(F)C(F)(F)C(F)(F)F | – | 32.9 µM (active)
O=S(=O)(O)CCC(F)(F)C(F)(F)C(F)(F)C(F)(F)C(F)(F)C(F)(F)C(F)(F)C(F)(F)F | inactive | –
OCC(F)(F)C(F)(F)C(F)(F)CO | inactive | –
CN(C(=O)C(F)(F)C(F)(F)C(F)(F)F)[Si](C)(C)C | inactive | –
COC(F)(C(F)F)C(F)(F)F (configuration not stated) | inactive | –
O=C(F)C1(F)C(F)(F)C(F)(F)C(F)(F)C(F)(F)C1(F)F | inactive | –
O=S(=O)(O)CCC(F)(F)C(F)(F)C(F)(F)C(F)(F)F | inactive | –
NC(=O)C(F)(F)C(F)(F)C(F)(F)F | inactive | –
OC(O)C(F)(F)C(F)(F)F | inactive | –
OCCCCC(F)(F)C(F)(F)C(F)(F)C(F)(F)F | – | 29 µM (active)
OCC(O)CC(F)(F)C(F)(F)C(F)(F)C(F)(F)F (configuration not stated) | inactive | –
O=C(O)CCC(F)(F)C(F)(F)C(F)(F)C(F)(F)C(F)(F)C(F)(F)C(F)(F)F | inactive | –
OCC(O)CC(F)(F)C(F)(F)C(F)(F)C(F)(F)C(F)(F)C(F)(F)C(F)(F)C(F)(F)F (configuration not stated) | – | 9.82 µM (active)
OCCCC(F)(F)C(F)(F)C(F)(F)C(F)(F)C(F)(F)C(F)(F)C(F)(F)C(F)(F)F | inactive | –
OCC(F)(F)C(F)(F)C(F)(F)C(F)(F)C(F)(F)C(F)(F)C(F)(F)C(F)(F)CO | – | 5.84 µM (active)
